One test has as its target Albumin (Bos taurus) (UniProt P02769). Description: compounds binding labelled BSA control protein – biochemical, small-molecule microarray, Alexa647 label, 635/667 nm fluorescence, artefact control for SMM control protein annotation, profiling panel (AID 1118).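 Note: score merges 667 nm emission intensity and signal-to-noise per printed compound spot.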 The settings on record: BSA-A647 binding, fluorescence 635 nm, higher = more signal.
The nature of test [1]: probe aXIP binding to arrayed compounds – biochemical, NeuroSMM set, 635/667 nm fluorescence, primary screen (AID 1119).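 Note: probe is the protein aXip251-270 applied at 1 µg/mL to compound-printed slides; binding of probe to printed compounds measured as 667 nm fluorescence plus signal to noise.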 The settings on record: small-molecule microarray, higher = more signal, called active from +8 up or from −8 down.
Test [2] in a line: probe aNOTCH3 binding on compound microarray – biochemical, small-molecule microarray, 635/667 nm fluorescence, primary screen (AID 1120).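 Note: probe is a biotin-tagged antibody raised against NOTCH3 rather than NOTCH3 protein; score merges spot fluorescence near 667 nm with spot signal to noise.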 The settings on record: higher = more signal.
Test [3] is described as follows: probe aNOTCH2 binding on compound microarray – biochemical, small-molecule microarray, 635/667 nm fluorescence, primary screen (AID 1121).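 Note: score merges feature fluorescence read at 667 nm with its signal to noise.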 The settings on record: higher = more signal.
The target of test [4] is Carbonic anhydrase 2 (Homo sapiens) (UniProt P00918). The experiment in a line: compounds binding carbonic anhydrase 2 – biochemical, small-molecule microarray, Alexa647-labelled CAII, profiling panel (AID 1122). The settings on record: CAII-A647 binding fluorescence, higher = more signal.
Test [5] is described as follows: COS7 lysate on small-molecule microarray, probe aHis, 635 nm (AID 1123).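 Note: z-score combines 667nm fluorescence intensity with signal-to-noise per printed compound spot.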 The settings on record: COS7 cell lysate, fluorescence, higher = more signal.
The nature of test [6]: probe aLAP1 signal on lysate-treated microarray – cell lysate, small-molecule microarray, COS7 lysate, primary screen (AID 1124).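 Note: lysate comes from COS7 cells expressing LAP1 and is applied at 0.3 µg/mL; score merges spot fluorescence near 667 nm with signal-to-noise over triplicate slides.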 The settings on record: probe aLAP1, fluorescence, higher = more signal.
The next test relates to Sam68 (KHDRBS1). The experiment in a line: compounds binding KHDRBS1 protein – biochemical, small-molecule microarray, 635 nm fluorescence, primary screen (AID 1125).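 Note: score merges 667 nm channel intensity with signal to noise over triplicate slides.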 The settings on record: higher = more signal.
Test [7] concerns Chordin-like protein 2 (CHRDL2). Description: compounds binding chordin-like 2 – biochemical, small-molecule microarray, 635 nm fluorescence, primary screen (AID 1126).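 Note: printed compound slides probed with Chrdl2 protein at 4 µg/mL for 1 h at 4 C; score merges 667 nm emission intensity with signal to noise over three replicate slides.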 The settings on record: fluorescence 635 nm, higher = more signal.
Test [8] addresses Concanavalin-A (Canavalia ensiformis) (UniProt P02866). The experiment in a line: compounds binding concanavalin A lectin – biochemical, small-molecule microarray, Alexa647 label, 635 nm, artefact control for SMM control protein annotation, primary screen (AID 1127).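 Note: z combines 667 nm emission intensity with signal-to-noise across three replicate slides.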 The settings on record: ConA-A647 binding fluorescence, higher = more signal.

SMILES strings stand for the structures. Active and inactive are the calls of the source.

Concanavalin-A (Canavalia ensiformis), sequence (P02866 whole entry, looked up): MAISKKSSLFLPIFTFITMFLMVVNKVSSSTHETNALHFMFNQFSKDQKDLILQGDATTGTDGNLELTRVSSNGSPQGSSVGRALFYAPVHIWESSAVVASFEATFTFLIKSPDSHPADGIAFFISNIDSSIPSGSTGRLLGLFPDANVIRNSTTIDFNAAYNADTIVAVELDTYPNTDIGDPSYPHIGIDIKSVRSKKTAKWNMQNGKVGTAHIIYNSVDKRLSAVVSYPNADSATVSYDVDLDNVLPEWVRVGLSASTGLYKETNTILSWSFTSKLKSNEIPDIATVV
Albumin (Bos taurus), sequence (P02769 whole entry, looked up): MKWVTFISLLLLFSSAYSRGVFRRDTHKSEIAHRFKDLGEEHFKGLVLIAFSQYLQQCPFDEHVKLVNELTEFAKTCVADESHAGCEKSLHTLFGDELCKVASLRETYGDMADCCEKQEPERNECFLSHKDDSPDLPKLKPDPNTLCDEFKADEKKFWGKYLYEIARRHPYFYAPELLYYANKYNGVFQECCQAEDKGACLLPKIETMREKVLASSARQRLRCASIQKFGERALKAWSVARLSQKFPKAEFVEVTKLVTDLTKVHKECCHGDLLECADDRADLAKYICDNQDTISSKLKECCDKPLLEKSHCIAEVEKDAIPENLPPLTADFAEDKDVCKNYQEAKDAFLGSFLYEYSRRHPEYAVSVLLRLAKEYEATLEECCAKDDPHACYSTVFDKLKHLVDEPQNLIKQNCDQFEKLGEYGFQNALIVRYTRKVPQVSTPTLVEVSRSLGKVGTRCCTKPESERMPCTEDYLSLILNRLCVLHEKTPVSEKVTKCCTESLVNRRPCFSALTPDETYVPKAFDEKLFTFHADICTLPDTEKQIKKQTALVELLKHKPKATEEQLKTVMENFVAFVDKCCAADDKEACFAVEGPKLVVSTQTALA

With `CN1C(=O)C2C=CC(C(O)c3ccc([N+](=O)[O-])cc3)N(N3CCCCC3)C2C1=O` (stereo not given), the composite z-score in the test with Albumin (Bos taurus) was found to be 0.818; in [2], 0.246; in test [3], 0.0791; in test [4], 0.673; in test [5] it was 1.55; in [6] it was 0.761. Also, the composite z-score was 1.26 in the test with Sam68 (KHDRBS1), 0.172 in [7] and 1.09 in [8]. Besides, the composite Z-score in test [1] is -0.0829 (inactive).

Regarding `C=C(COC)/C(=C/C[C@@H](OC(=O)c1ccncc1)c1ccc(CO)o1)c1cc(C(=O)OC)ccc1OC`, the composite z-score with Albumin (Bos taurus) was 0.0436; in test [2], 0.0979; in test [3], -0.104; in [4] it was 0.482; in test [5], 0.641; in test [6], 1.46. Further, the composite z-score in the test on Sam68 (KHDRBS1) came to 1.31; in test [7] it was 1.1; in [8], 1.14. Also, the composite Z-score in test [1] was -0.0882 (inactive).

On to `NC(=O)N1C(=O)C2C(C1=O)C1C=C(c3ccc(CO)cc3)C2C(c2cccs2)N1Cc1cccc(OC(F)(F)F)c1` (stereo not given), for which the composite z-score in the test with Albumin (Bos taurus) is -0.137; in [2], 0.111; in test [3], -0.0449; in test [4], 0.72; in test [5], 0.669; in test [6], 0.798. Besides, the composite z-score in the test with Sam68 (KHDRBS1) was -0.882; in [7], 0.38; in test [8] it was -0.0204. Further, in test [1], the composite Z-score was 0.29 (inactive).

On to `CC1(C)[C@@H]2CC(C(O)C3C=CC4C(=O)N(c5ccccc5)C(=O)C4N3Nc3ccc([N+](=O)[O-])cc3)=C[C@H]1C2` (stereo not given in full), for which the composite z-score is 0.973 with Albumin (Bos taurus); 0.101 in test [2]; -0.106 in [3]; 0.425 in [4]; 2.8 in test [5]; 0.0175 in [6]. The composite z-score in the test on Sam68 (KHDRBS1) came out at 1.33; in [7] it was 0.649; in test [8], 1.17. Also, the composite Z-score in [1] was 0.131 (inactive).

Turning to `C=CCNC(=O)[C@H]1[C@@H]2C(=O)O[C@@H](c3ccccc3)[C@@H](c3ccccc3)N2[C@@H](c2ccccc2OCCO)[C@]12C(=O)Nc1ccc(C#CCC(C(=O)OC)C(=O)OC)cc12`, the composite z-score with Albumin (Bos taurus) is -0.195; in test [2], 0.308; in test [3] it was 0.0029; in test [4], 0.251; in test [5], 2.23; in test [6], 0.634. The composite z-score with Sam68 (KHDRBS1) turned out to be 1.29; in test [7], 1.37; in test [8], 0.944. For the same compound, in [1], the composite Z-score was 1.15 (inactive).

For the compound `COC(=O)[C@@]1(Cc2ccc(F)cc2)[C@H]2c3cc(C(=O)N(C)C)n(Cc4ccccc4)c3C[C@H]2CN1C(=O)c1ccccc1`, the composite z-score stood at 0.816 in the test with Albumin (Bos taurus); 0.215 in test [2]; 0.0431 in test [3]; 0.183 in [4]; 2.05 in test [5]; 0.495 in test [6]. The composite z-score in the test with Sam68 (KHDRBS1) was 0.78; in test [7], -0.643; in test [8], 1.04. Further, in test [1], the composite Z-score is 0.0843 (inactive).

On to `C=CCOC(=O)[C@H]1[C@@H]2C(=O)O[C@@H](c3ccccc3)[C@@H](c3ccccc3)N2[C@@H](c2ccc(OCCOC(=O)[C@H]3C[C@H]4C(=O)N[C@@H](CCCC[N+](C)(C)C)C(=O)N4[C@H]3c3ccc(O)cc3)cc2)[C@]12C(=O)Nc1ccc(I)cc12`, for which the composite z-score was -0.763 in the test with Albumin (Bos taurus); 0.191 in [2]; 0.0482 in test [3]; -0.141 in test [4]; 0.502 in [5]; -0.432 in test [6]. In addition, the composite z-score in the test with Sam68 (KHDRBS1) is 1.11; in test [7] it was 1.11; in test [8] it was 0.401. For the same compound, in [1], the composite Z-score is 1.88 (inactive).

In the case of `COC(=O)[C@@]1(Cc2ccc(OC)cc2)[C@H]2c3cc(C(=O)N(C)C)n(Cc4ccc(S(C)(=O)=O)cc4)c3C[C@H]2CN1C(=O)c1ccccc1`, the composite z-score in the test with Albumin (Bos taurus) was 0.49; in test [2], 0.697; in [3] it was -0.168; in test [4], 0.725; in test [5] it was 2.72; in [6], 0.969. The composite z-score in the test with Sam68 (KHDRBS1) was 0.549; in test [7], -0.948; in test [8] it was -1.06. For the same compound, the composite Z-score in [1] is -0.357 (inactive).

For `C=CCOC(=O)[C@H]1[C@@H]2C(=O)O[C@@H](c3ccccc3)[C@@H](c3ccccc3)N2[C@@H](c2ccc(OCCOC(=O)[C@@H]3C[C@@H]4C(=O)N[C@@H](CCCCNC(C)=O)C(=O)N4[C@@H]3c3ccc(O)cc3)cc2)[C@]12C(=O)Nc1ccccc12`, the composite z-score was -0.729 in the test with Albumin (Bos taurus); 0.173 in [2]; -0.0291 in test [3]; 0.638 in test [4]; 1.94 in [5]; 0.21 in [6]. For the same compound, the composite z-score in the test on Sam68 (KHDRBS1) was determined as 1.3; in test [7] it was 1; in test [8], 1.2. Moreover, in [1], the composite Z-score was 0.282 (inactive).

Turning to `O=C(N1CCCCC1)[C@]1(Cc2ccccc2)N=C(c2ccc(OCCCO)cc2)O[C@@H]1c1ccccc1`, the composite z-score with Albumin (Bos taurus) is 0.441; in test [2], 0.096; in test [3] it was -0.0561; in test [4], 0.225; in test [5], 1.24; in test [6] it was 0.968. Besides, the composite z-score in the test with Sam68 (KHDRBS1) was 1.18; in test [7] it was -0.862; in test [8], 1.06. In addition, in test [1], the composite Z-score was -0.425 (inactive).

The record behind these values is PubChem BioAssay.
